Results filed as inconclusive are left out. Some structures have more than one record in an assay (separate samples or runs), and their calls can disagree. The source made the active and inactive calls. Unless noted, calls come from the whole dose curve.
Assays:
[1] = Nuclear factor erythroid 2-related factor 2/antioxidant responsive element (Nrf2/ARE) small molecule agonists: qHTS cell viability counter screen in human keratinocytes (AID 1919968; active = well fitted curve in the direction sought with a large enough effect in the repeat runs; an effect the other way counts as inactive or inconclusive; note: nearly all actives have a fitted effect of over 55% in size; note: potency is the fitted concentration of half-maximal effect)
Summary of the method: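 Stably transfected HaCaT (KeratinoSens), 1,500/well. Test agents in DMSO were applied for 23 h, 37 C/5% CO2. CellTiter-Fluor was incubated 1 h before the fluorescence read.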

[2] = biological target: Gonadotropin-releasing hormone receptor (Homo sapiens) (UniProt P30968); test: Human gonadotropin-releasing hormone receptor (GnRHR) small molecule agonists, calcium flux assay in GnRHR-HEK293 cells (AID 1920063); note: nearly all actives have a fitted effect of over 35% in size
Summary of the method: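 Stable human GnRHR HEK293 line. 18 h plating, then calcium dye for 1 h at 37 C. Agonist-mode compound addition from DMSO stocks; fluorescence monitored 3 min.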

[3] = biological target: KiSS-1 receptor (Homo sapiens) (UniProt Q969F8); test: Human kisspeptin (KISS1R) small molecule agonists, calcium flux assay in KISS1R-HEK293 cells (AID 1920064; active = well fitted curve in the direction sought with a large enough effect in the repeat runs; an effect the other way counts as inactive or inconclusive)
Summary of the method: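 After overnight (18 h) culture at 37 C/5% CO2, human KISS1R-HEK293 cells received calcium dye for 1 h, then test compound; emission at 540 nm (excitation 480 nm) was tracked for 3 min.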

[4] = G protein-coupled receptor (GPCR) small molecule agonists, calcium flux assay: HEK293 wild type cell line counter screen (AID 1920065)
Summary of the method: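 Following 18 h incubation at 37 C/5% CO2, plates got calcium dye for 1 h; compounds, ATP or DMSO were then pinned in and fluorescence followed kinetically (480/540 nm).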

[5] = p53 small molecule agonists, cell-based qHTS assay with human liver microsomes (AID 1963577)
Summary of the method: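 Cells carrying a p53-responsive bla reporter were rested 5 h (37 C, 5% CO2) before compound transfer. Human liver microsomes plus NADPH, 0.5 mg/mL final apiece, supplied metabolism during the 16 h 37 C exposure.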

[6] = p53 small molecule agonists, cell-based qHTS assay with rat liver microsomes (AID 1963578)
Summary of the method: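 Fluorescence from a beta-lactamase reporter under a p53 response element was measured after cells had been incubated 16 h at 37 C with test compound and rat liver microsomes plus NADPH (0.5 mg/mL final each).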

[7] = p53 small molecule agonists, cell-based qHTS assay with human liver microsomes: qHTS cell viability counter screen (AID 1963579); note: nearly all actives have a fitted effect of over 45% in size; note: potency is the fitted concentration of half-maximal effect
Summary of the method: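 Seed p53RE-bla cells at 4,000 per well; incubate 5 h at 37 C; add compound, human liver microsomes and NADPH; incubate 16 h at 37 C; add CellTiter-Glo; after 30 min at room temperature, read luminescence.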

[8] = p53 small molecule agonists, cell-based qHTS assay with rat liver microsomes: qHTS cell viability counter screen (AID 1963580); note: nearly all actives have a fitted effect of over 45% in size
Summary of the method: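 Cytotoxicity counter screen: intracellular ATP measured by CellTiter-Glo luminescence in the same wells as the beta-lactamase reporter read, on HCT-116 p53RE-bla cells exposed 16 h at 37 C to compounds with rat liver microsomes and NADPH, each 0.5 mg/mL final.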

[9] = p53 small molecule agonists, cell-based qHTS assay: qHTS cell viability counter screen (AID 1963581); note: nearly all actives have a fitted effect of over 45% in size
Summary of the method: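 qHTS counter screen: 16 h compound exposure at 37 C of p53RE-bla HCT-116 cells (4,000 per well, seeded 5 h prior), cell viability by ATP luminescence.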

[10] = p53 small molecule agonists, cell-based qHTS assay (AID 1963582; active = well fitted activation curve with a large enough effect in the signal ratio in the repeat runs, not every such curve was filed as active; the % refers to the signal ratio)
Summary of the method: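 Measured: fluorescence from cleaved LiveBLAzer substrate. System: p53RE-bla cells, 16 h compound treatment at 37 C, 2 h substrate step at room temperature.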

[11] = cAMP Responsive Elements (CRE) small molecule agonists, cell-based qHTS assay (AID 1963590)
Summary of the method: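 Test agents in DMSO were incubated 3 h at 37 C/5% CO2 with CRE-bla HEK 293T cells seeded 18 h earlier; LiveBLAzer B/G FRET substrate was added and read after 2 h at room temperature.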

[12] = cAMP Responsive Elements (CRE) small molecule antagonists, cell-based qHTS assay (AID 1963591; active = well fitted inhibition curve with a large enough effect in the signal ratio in the repeat runs, not every such curve was filed as active; the % refers to the signal ratio)
Summary of the method: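 Reporter line CRE-bla HEK 293T in dialyzed-FBS DMEM; cells preincubated 18 h, treated 3 h with compound plus NKH477 (0.25 uM final); LiveBLAzer FRET, 2 h RT.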

[13] = biological target: Beta-2 adrenergic receptor (Homo sapiens) (UniProt P07550); test: Adrenergic beta2 receptor (ADRB2) small molecule antagonists, cell-based qHTS assay (AID 1963592); note: series mostly up to about 92 µM; nearly all actives have a fitted effect of over 50% in size
Summary of the method: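 Assay format: CHO-ADRB2 cells, 18-20hr seeding at 37C/5% CO2, then compound plus 1nM isoproterenol agonist mix for 0.5hr RT. Homogeneous time-resolved fluorescence cAMP detection after 1hr, expressed as 665/615 nm ratio.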

[14] = biological target: D(2) dopamine receptor (Homo sapiens) (UniProt P14416); test: Dopamine D2 receptor (DRD2) small molecule agonists, cell-based qHTS assay (AID 1963594); note: nearly all actives have a fitted effect of over 35% in size
Summary of the method: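 HEK293 cells stably expressing human DRD2, pre-treated with PDE inhibitor Ro20-1724 (0.1 mM final) and compound 10 min at room temperature, then stimulated with NKH477 (200nM […]) for 30 min. cAMP read by HTRF (665/620 nm).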

[15] = Nuclear factor erythroid 2-related factor 2/antioxidant responsive element (Nrf2/ARE) small molecule agonists: luciferase reporter gene qHTS assay in human keratinocytes (AID 1919969); note: nearly all actives have a fitted effect of over 35% in size
[16] = biological target: 5-hydroxytryptamine receptor 2A (Homo sapiens) (UniProt P28223); test: 5-hydroxytryptamine receptor 2A (HTR2A) small molecule antagonists, cell-based qHTS assay (AID 1963586); note: nearly all actives have a fitted effect of over 45% in size
Summary of the method: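 CHO cells stably expressing human HTR2A were plated for 18 h at 37 C, then loaded with calcium dye for 1 h. Compounds were preincubated 5 min at room temperature before DOI (4 nM solution) was added. Kinetic fluorescence was read for 3 min.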

[17] = biological target: 5-hydroxytryptamine receptor 2A (Homo sapiens) (UniProt P28223); test: 5-hydroxytryptamine receptor 2A (HTR2A) small molecule agonists, cell-based qHTS assay (AID 1963587); note: nearly all actives have a fitted effect of over 30% in size
Summary of the method: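 CHO cells stably expressing human HTR2A, plated 18 h, loaded with calcium dye 1 h at 37 C. Agonist mode: compounds added and intracellular calcium fluorescence recorded kinetically for 2 min at 1 sec intervals.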

[18] = biological target: Muscarinic acetylcholine receptor M1 (Homo sapiens) (UniProt P11229); test: Cholinergic receptor muscarinic 1 (CHRM1) small molecule antagonists, cell-based qHTS assay (AID 1963588); note: nearly all actives have a fitted effect of over 40% in size
Summary of the method: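 Compounds were tested at 15 concentrations in three independent runs. Dye-loaded CHRM1-CHO cells were exposed 5 min at room temperature before stimulation by acetylcholine added at 50nM. Intracellular calcium was read kinetically on FDSS for 3 min.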

[19] = biological target: Muscarinic acetylcholine receptor M1 (Homo sapiens) (UniProt P11229); test: Cholinergic receptor muscarinic 1 (CHRM1) small molecule agonists, cell-based qHTS assay (AID 1963589); note: nearly all actives have a fitted effect of over 35% in size
Summary of the method: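 Kinetic fluorescence (1 s intervals) of calcium-sensitive dye in human M1 CHO cells after compound addition; cells pre-incubated 18 h at 37 C/5% CO2 and dye-loaded 1 h.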

[20] = biological target: Beta-2 adrenergic receptor (Homo sapiens) (UniProt P07550); test: Adrenergic beta2 receptor (ADRB2) small molecule agonists, cell-based qHTS assay (AID 1963593);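 note: CHO cells stably overexpressing human ADRB2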
Summary of the method: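 CHO cells stably over-expressing ADRB2 were plated overnight at 37C, then dosed with compounds plus a stimulation mix containing 100uM IBMX and 25uM Ro-20-1724 for 0.5hr at room temperature. cAMP was measured by HTRF competition, 1hr.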
% is set by controls: 0 for no effect and ±100 for the full control effect.

Muscarinic acetylcholine receptor M1 (Homo sapiens), sequence (P11229 whole entry, looked up): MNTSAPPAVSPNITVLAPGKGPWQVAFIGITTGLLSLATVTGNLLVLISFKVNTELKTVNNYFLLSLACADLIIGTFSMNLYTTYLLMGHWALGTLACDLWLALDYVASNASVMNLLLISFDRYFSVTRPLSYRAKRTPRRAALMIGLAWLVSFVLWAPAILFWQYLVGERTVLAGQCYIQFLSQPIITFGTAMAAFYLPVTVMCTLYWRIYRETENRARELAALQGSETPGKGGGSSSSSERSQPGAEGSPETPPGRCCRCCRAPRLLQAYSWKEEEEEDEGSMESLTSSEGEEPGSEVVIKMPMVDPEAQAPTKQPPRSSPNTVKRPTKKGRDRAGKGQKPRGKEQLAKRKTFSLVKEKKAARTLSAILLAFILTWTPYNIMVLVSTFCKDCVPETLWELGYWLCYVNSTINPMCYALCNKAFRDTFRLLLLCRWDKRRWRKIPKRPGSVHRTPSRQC
D(2) dopamine receptor (Homo sapiens), sequence (P14416 whole entry, looked up): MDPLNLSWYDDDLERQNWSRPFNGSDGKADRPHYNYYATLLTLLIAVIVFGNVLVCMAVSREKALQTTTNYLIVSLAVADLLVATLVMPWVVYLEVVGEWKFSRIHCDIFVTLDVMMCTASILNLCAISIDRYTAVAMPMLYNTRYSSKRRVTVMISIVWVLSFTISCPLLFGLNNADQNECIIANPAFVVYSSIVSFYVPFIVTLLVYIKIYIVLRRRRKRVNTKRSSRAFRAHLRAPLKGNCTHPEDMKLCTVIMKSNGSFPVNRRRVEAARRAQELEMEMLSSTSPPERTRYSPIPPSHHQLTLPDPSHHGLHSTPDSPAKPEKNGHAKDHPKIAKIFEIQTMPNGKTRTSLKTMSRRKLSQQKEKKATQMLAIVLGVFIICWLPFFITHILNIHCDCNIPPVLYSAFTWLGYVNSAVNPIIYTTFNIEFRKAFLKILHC
KiSS-1 receptor (Homo sapiens), sequence (Q969F8 whole entry, looked up): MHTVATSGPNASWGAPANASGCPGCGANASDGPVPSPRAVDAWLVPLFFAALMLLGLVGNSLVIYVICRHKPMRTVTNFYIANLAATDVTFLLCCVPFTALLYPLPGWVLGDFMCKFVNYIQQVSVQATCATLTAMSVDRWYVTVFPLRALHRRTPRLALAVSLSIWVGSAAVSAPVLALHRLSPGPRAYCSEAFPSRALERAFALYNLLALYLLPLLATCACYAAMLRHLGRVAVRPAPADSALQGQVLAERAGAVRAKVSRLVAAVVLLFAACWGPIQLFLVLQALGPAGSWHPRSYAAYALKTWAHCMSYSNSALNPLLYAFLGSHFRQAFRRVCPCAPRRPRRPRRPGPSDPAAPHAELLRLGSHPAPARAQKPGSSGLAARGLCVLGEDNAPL
Gonadotropin-releasing hormone receptor (Homo sapiens), sequence (P30968 whole entry, looked up): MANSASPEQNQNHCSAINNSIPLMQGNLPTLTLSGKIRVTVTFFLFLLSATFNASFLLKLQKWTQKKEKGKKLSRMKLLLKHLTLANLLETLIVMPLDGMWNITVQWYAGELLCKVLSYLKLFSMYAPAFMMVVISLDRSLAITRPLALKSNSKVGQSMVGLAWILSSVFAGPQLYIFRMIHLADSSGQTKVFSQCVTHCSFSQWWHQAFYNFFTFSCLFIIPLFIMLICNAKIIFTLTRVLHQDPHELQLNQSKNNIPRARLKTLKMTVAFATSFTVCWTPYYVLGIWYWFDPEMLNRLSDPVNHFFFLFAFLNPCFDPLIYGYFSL
5-hydroxytryptamine receptor 2A (Homo sapiens), sequence (P28223 whole entry, looked up): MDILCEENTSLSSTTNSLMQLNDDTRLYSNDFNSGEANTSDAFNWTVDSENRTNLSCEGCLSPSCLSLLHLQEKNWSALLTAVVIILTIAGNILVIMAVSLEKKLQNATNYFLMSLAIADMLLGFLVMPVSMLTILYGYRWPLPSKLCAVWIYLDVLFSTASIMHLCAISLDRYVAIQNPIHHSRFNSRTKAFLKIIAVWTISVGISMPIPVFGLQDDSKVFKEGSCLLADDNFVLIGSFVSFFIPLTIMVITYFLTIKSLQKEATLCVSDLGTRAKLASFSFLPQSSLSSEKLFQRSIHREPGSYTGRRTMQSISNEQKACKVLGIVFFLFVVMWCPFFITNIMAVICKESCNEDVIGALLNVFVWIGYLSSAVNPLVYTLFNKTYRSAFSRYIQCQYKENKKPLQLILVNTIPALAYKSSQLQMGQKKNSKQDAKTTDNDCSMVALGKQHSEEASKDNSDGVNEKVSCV
Beta-2 adrenergic receptor (Homo sapiens), sequence (P07550 whole entry, looked up): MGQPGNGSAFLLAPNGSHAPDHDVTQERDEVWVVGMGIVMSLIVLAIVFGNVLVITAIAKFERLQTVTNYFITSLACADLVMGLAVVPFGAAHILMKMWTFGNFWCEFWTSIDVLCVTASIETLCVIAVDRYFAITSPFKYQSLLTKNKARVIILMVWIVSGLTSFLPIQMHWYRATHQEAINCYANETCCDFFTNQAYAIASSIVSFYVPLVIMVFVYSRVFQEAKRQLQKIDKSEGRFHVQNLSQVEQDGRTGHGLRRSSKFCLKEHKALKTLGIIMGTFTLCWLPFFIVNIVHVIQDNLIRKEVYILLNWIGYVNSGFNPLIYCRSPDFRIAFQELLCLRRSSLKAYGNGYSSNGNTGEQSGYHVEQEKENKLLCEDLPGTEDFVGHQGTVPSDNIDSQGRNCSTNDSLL

NNc1nncc2ccccc12
active: Potency [1] 30.6 µM | Potency [7] 32.4 µM
inactive: activity change, negative = cytotoxicity [1] -11.5% [at 19 µM] | Potency [2] | Potency [3] | Potency [4] | Potency [5] | Potency [6] | activity change, negative = cytotoxicity [7] -0.157% [at 13.5 µM] | activity change, negative = cytotoxicity [8] 0.405% [at 13.5 µM] | Potency [9] | Potency [10] | activation [11] 0.777% [at 19 µM] | Potency [12] | Potency [13] | Potency [14]

N#CCC(=O)O
inactive: Potency [1] | Potency [15] | Potency [2] | Potency [3] | Potency [4] | Potency [5] | Potency [6] | Potency [7] | Potency [8] | Potency [9] | Potency [10] | Potency [16] | Potency [17] | Potency [18] | Potency [19] | Potency [11] | Potency [12] | Potency [13] | Potency [20] | Potency [14]

C1C[C@@H]2[C@H]3CC[C@H](C3)[C@@H]2C1
inactive: Potency [1] | Potency [15] | Potency [2] | Potency [3] | Potency [4] | Potency [5] | Potency [6] | Potency [7] | Potency [8] | Potency [9] | Potency [10] | Potency [16] | Potency [17] | Potency [18] | Potency [19] | Potency [11] | Potency [12] | Potency [13] | Potency [20] | Potency [14]

Cc1ccc(CO)cc1
inactive: Potency [1] | Potency [15] | Potency [2] | Potency [3] | Potency [4] | Potency [5] | Potency [6] | Potency [7] | Potency [8] | Potency [9] | Potency [10] | Potency [16] | Potency [17] | Potency [18] | Potency [19] | Potency [11] | Potency [12] | Potency [13] | Potency [20] | Potency [14]

[O]=[Zr]
inactive: Potency [1] | Potency [15] | Potency [2] | Potency [3] | Potency [4] | Potency [5] | Potency [6] | Potency [7] | Potency [8] | Potency [9] | Potency [10] | Potency [16] | Potency [17] | Potency [18] | Potency [19] | Potency [11] | Potency [12] | Potency [13] | Potency [20] | Potency [14]

CC(Cl)COP(=O)(OCC(C)Cl)OCC(C)Cl (stereo unspecified)
inactive: Potency [1] | Potency [15] | Potency [2] | Potency [3] | Potency [4] | Potency [5] | Potency [6] | Potency [7] | Potency [8] | Potency [9] | Potency [10] | Potency [16] | Potency [17] | Potency [18] | Potency [19] | Potency [11] | Potency [12] | Potency [13] | Potency [20] | Potency [14]
